Data taken from PubChem BioAssay AID624136 (Broad Institute, 2012).
Screen size: about 17,000 compounds; about 75 (0.4%) were called active.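 How the source made its calls: active means compounds whose four printed spots each glow above background more than chance allows, each with a p-value under 7%; inactive means the rest.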 Many of the other results were omitted from the sample, so actives are more common in it than they were.

System: mutant tumor protein p53 (GST-tagged), Homo sapiens
Experiment: small molecules binding GST-tagged mutant p53 – biochemical, small molecule microarray, anti-GST fluorescence, primary screen (AID 624136)

outcome, inactive:
Cc1ccccc1-c1nnc(SCC(=O)Nc2ccc(S(N)(=O)=O)cc2)n1C, CC(C)(C)c1cn2c3ccccc3nc2n1CCN1CCOCC1, CNC[C@H]1Oc2ccc(NS(=O)(=O)c3ccccc3)cc2CC(=O)N([C@H](C)CO)C[C@@H]1C, CC(C)NC(=O)Nc1ccc2c(c1)C(=O)N([C@@H](C)CO)C[C@@H](C)[C@H](CN(C)C)OCCCC[C@H](C)O2, NC(CC(=O)Nc1ccc(Cl)cc1)C(=O)O (stereo unspecified), C[C@@H]1CN([C@@H](C)CO)C(=O)c2cccc(NC(=O)c3ccncc3)c2O[C@@H]1CN(C)CC1CC1, C[C@@H]1CN([C@@H](C)CO)C(=O)c2cccc(NS(=O)(=O)c3cn(C)cn3)c2O[C@@H]1CN(C)Cc1ccc(Cl)c(Cl)c1, COc1ccc(CN(C)C[C@H]2Oc3c(NC(=O)C4CCCCC4)cccc3C(=O)N([C@@H](C)CO)C[C@H]2C)cc1, CC(=O)Nc1ccc(NC(=O)CN(c2ccc(I)cc2)S(C)(=O)=O)cc1, CN(CCc1ccccn1)S(=O)(=O)c1ccc2c3c(cccc13)C(=O)N2, CNC[C@@H]1OCCCC[C@@H](C)Oc2ccc(NS(C)(=O)=O)cc2C(=O)N([C@H](C)CO)C[C@@H]1C, CCN1CCOC(CC(=O)Nc2ccc3c(c2)OCCO3)C1=O (stereo unspecified), C[C@@H]1CN([C@H](C)CO)C(=O)c2cc(NC(=O)Cn3cnnn3)ccc2O[C@@H]1CN(C)CC1CC1, C[C@@H]1CN([C@@H](C)CO)C(=O)c2cc(NS(=O)(=O)c3ccccc3)ccc2O[C@@H](C)CCCCO[C@@H]1CN(C)S(=O)(=O)c1cccs1, O=C(Cn1cnc([N+](=O)[O-])n1)Nc1c(Cl)cccc1Cl, COc1ccc(CN(C)C[C@H]2Oc3c(NS(=O)(=O)c4ccc(Cl)cc4)cccc3C(=O)N([C@H](C)CO)C[C@H]2C)cc1, Cn1c(COc2ccccc2)nnc1SCc1nc2ccccc2c(=O)[nH]1, Cc1noc(C)c1NC(=O)N(C)C[C@H]1Oc2c(NC(=O)c3nc4ccccc4s3)cccc2C(=O)N([C@@H](C)CO)C[C@@H]1C, COc1ccc(CN(C)C[C@H]2Oc3c(NC(=O)NC4CCCCC4)cccc3C(=O)N([C@@H](C)CO)C[C@@H]2C)cc1, Cc1noc(C)c1NC(=O)N(C)C[C@@H]1OCCCC[C@@H](C)Oc2ccc(NC(=O)C3CCCCC3)cc2C(=O)N([C@H](C)CO)C[C@@H]1C, CC1(C)C[C@H](O)C[C@@]2(C)[C@H]1[C@H](O)C=C1COC(=O)[C@@]12O
